Bioassay records (PubChem BioAssay)
PD-1 reverse act – reversal of PD-1 mediated T-cell inhibition. activation, % (concentration not given with the values). 29,000 tested, under 10 active. primary human CD4 T cells, PD-L1 beads, CellTiter-Glo 96 h; call rule not given here;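 note: 0% = median vehicle wells and 100% = positive control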
YB-1 expr inh – YB-1 expression inhibition | U2OS, qRT-PCR YB-1 vs CDIP delta delta Cp, 16 h; stronger effect = higher value; zero = DMSO, each unit about twofold | delta delta Cp (YB-1 minus CDIP) (concentration not given with the values) | actives 0.37% (n = 30,000) | AID 434959;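 active = delta delta Cp rounded down to an integer at or above 3, about 3 SD of DMSO wells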;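 note: higher means less YB-1 transcript or more CDIP transcript relative to DMSO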
Hedgehog inh – Sonic Hedgehog pathway inhibition | Shh-LIGHT2 Gli-luciferase reporter, 30 h | AID 2313 | inhibition, % (concentration not given with the values) | actives 2.1% (n = 22,000);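 active = mean inhibition across valid replicates above about 65%, limit read from the data; inconclusive = mean under the limit, yet half or more replicates past it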;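 note: pathway switched on by Shh-conditioned medium diluted 1 in 25 in low serum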
NOMO-1 viab – STK33 inhibitor candidate reducing NOMO-1 cell viability | actives 7.5% (n = 37,000) | NOMO-1 AML viability, CellTiter-Glo luminescence, 72 h | inhibition, % (test concentration not listed) | AID 2330; in the data active = inhibition above about 80%; inconclusive = no clear call, values can overlap the other calls
MITF inhib – blocks MITF activity; inhibition, % (no concentration beside the values); actives 0.28% (n = 37,000); TRPM1 promoter luciferase, luminescence, 24 h; in the data active = inhibition above about 85%; inconclusive = no clear call, values can overlap the other calls; inactive = below about 68%;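 note: human melanocyte line stably carrying TRPM1 promoter luciferase reporter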
Starred values were filed as active, the others as inactive; ? = inconclusive; . = no result given. Most compounds without a hit are left out; they make up all but 7.4% or so of the library.

SMILES	PD-1 reverse act	YB-1 expr inh	Hedgehog inh	NOMO-1 viab	MITF inhib
Cc1cc2nnc(SCC(=O)c3cc(C)n(Cc4ccccc4)c3C)n2c2ccccc12	1.7	0.326	.	131.2*	-11.5
Cc1cc2oc(C(=O)Nc3nnc(SCc4ccccc4)s3)c(C)c2cc1C	2.1	.	.	-4.9	-15.2
O=C(Nc1ccccc1C(F)(F)F)C1c2ccccc2Oc2ccccc21	0.6	-0.208	.	13.2	3.1
CC1(C)CC[C@]2(C(=O)O[C@@H]3O[C@H](CO)[C@@H](O)[C@H](O)[C@H]3O)CC[C@]3(C)C(=CCC4[C@@]5(C)CC[C@H](O[C@@H]6O[C@H](C(=O)O)[C@@H](O)[C@H](O)[C@H]6O)C(C)(C)C5CC[C@]43C)C2C1 (some centres not stated)	0.1	1.28	38.3	115.4*	19.6
C[C@@H]1CN([C@H](C)CO)C(=O)c2cccc(NS(=O)(=O)c3ccc(F)cc3)c2O[C@H]1CN(C)Cc1ccc(C(=O)Nc2ccccc2N)cc1	0.0	0.127	.	56.9	-9.8
Cc1ccccc1OC(C)c1nc(-c2ccccn2)no1 (configuration not stated)	.	.	.	15.2	-81.8
Oc1c(C(Nc2ccccn2)c2cccc(OC3CCCC3)c2)ccc2cccnc12 (configuration not stated)	-12.2	.	.	114.2*	66.0
C[C@@H]1CN([C@H](C)CO)C(=O)c2cccc(NC(=O)c3cnccn3)c2O[C@@H]1CN(C)Cc1ccc(Cl)c(Cl)c1	-1.9	-0.52	34.1	35.1	-5.9
C[C@H]1CN([C@@H](C)CO)C(=O)c2cc(NC(=O)Nc3cccc4ccccc34)ccc2O[C@H]1CN(C)Cc1ccncc1	-3.2	0.0902	.	108.3*	6.6
C[C@H]1CN([C@@H](C)CO)C(=O)Cc2cc(NS(=O)(=O)c3ccc(F)cc3)ccc2O[C@@H]1CN(C)Cc1ccc(-c2ccccc2)cc1	.	0.189	39.6	122.5*	30.8
Cc1cc2nc(Nc3nc4ccccc4c(=O)[nH]3)nc(C)c2cc1C	-4.0	.	.	126.8*	-9.8
O=C(COc1ccccc1[N+](=O)[O-])Nc1cccc(Cl)c1N1CCOCC1	-0.1	.	.	82.5*	55.2
Cc1cc(C)n(CCS(=O)(=O)c2ccc(Cl)cc2)n1	0.4	-1.42	8.2	-25.6	-13.3
Cc1cc(C)cc(-n2c(C)cc(/C=C3\SC(=O)NC3=O)c2C)c1	-0.5	-0.053	.	58.7	7.2
C=CC1(C)C=C2CCC3C(C)(C)C(O[C@@H]4O[C@@H](CO)[C@H](O)[C@H]4O)CCC3(C)C2CC1O[C@@H]1O[C@H](C)[C@H](O)[C@H](O)[C@H]1O (some centres not stated)	0.3	0.406	-7.7	-7.0	1.4
C[C@H](CO)N1C[C@H](C)[C@@H](CN(C)Cc2ccc(Oc3ccccc3)cc2)Oc2c(NC(=O)c3nc4ccccc4s3)cccc2C1=O	-2.4	1.43	-15.1	86.7*	16.0
Cc1ccccc1OCC(=O)Nc1cccc(NC(=O)C(C)C)c1	1.1	.	.	29.7	-25.0
Cc1ccc(C(=O)N(Cc2nc(-c3ccc(Cl)cc3)no2)C(C)C)cc1[N+](=O)[O-]	0.6	.	.	11.5	18.0
C[C@@H]1CN([C@@H](C)CO)C(=O)c2cc(NC(=O)C3CC3)ccc2O[C@H]1CN(C)C(=O)NC1CCCCC1	.	20.8*	-14.4	17.1	1.3
COc1ccc(NC(=O)CSc2nccc(C)n2)cc1	.	.	.	18.0	-27.5
CCCCCCCCCC(O)CC(O)CC(O)CC1CC=CC(=O)O1 (configuration not stated)	-1.9	-0.0883	-22.8	114.8*	-26.4
C[C@@H]1CN([C@H](C)CO)C(=O)Cc2cc(NC(=O)Nc3cccc4ccccc34)ccc2O[C@@H]1CN(C)Cc1ccc(Cl)c(Cl)c1	-0.7	-0.124	-6.0	115.1*	4.7
CSc1sc(C#N)c2c1C(=O)CC(c1ccccc1)C2 (configuration not stated)	-0.9	-0.443	86.5*	18.7	11.2
COc1ccc(C(=O)c2ccccc2)cc1	-0.7	-0.0758	.	-14.3	-18.6
C[C@H]1CN([C@@H](C)CO)C(=O)c2cccc(NC(=O)Nc3ccc(C(F)(F)F)cc3)c2O[C@H]1CN(C)S(=O)(=O)c1ccc(Cl)cc1	.	0.036	104.9*	60.2	-3.1
SMILES	PD-1 reverse act	YB-1 expr inh	Hedgehog inh	NOMO-1 viab	MITF inhib
C[C@H]1CN([C@@H](C)CO)C(=O)Cc2cc(NC(=O)Nc3ccc(C(F)(F)F)cc3)ccc2O[C@H]1CN(C)Cc1ccc(Cl)c(Cl)c1	-17.1	-0.0384	9.1	135.7*	92.7*
Cc1ccc(S(=O)(=O)Nc2ccc3c(c2)CC(=O)N([C@H](C)CO)C[C@@H](C)[C@@H](CN(C)Cc2ccc(C(F)(F)F)cc2)O3)cc1	-1.9	-0.277	14.4	114.5*	-1.0
Cc1cc(=O)c2c(O)c(C)c(O)cc2o1	.	-0.0454	-4.0	-3.6	4.2
Cc1cc(N(CC(=O)Nc2ccccc2C(=O)N2CCCC2)S(C)(=O)=O)ccc1Br	-0.9	.	.	1.8	-9.8
C[C@H]1CN([C@@H](C)CO)C(=O)c2cc(NC(=O)Nc3cccc4ccccc34)ccc2O[C@@H]1CN(C)Cc1ccc(Cl)c(Cl)c1	-3.2	0.0666	-0.4	109.0*	24.6
O=C(/C=C/C=C/c1ccc2c(c1)OCO2)N1CCCC1	.	0.933	-65.0	.	.
C[C@@H]1CN([C@@H](C)CO)C(=O)c2cc(NC(=O)Nc3cccc4ccccc34)ccc2O[C@H]1CN(C)CC1CCCCC1	-0.6	0.317	33.9	56.4	-13.5
C[C@H]1CN([C@@H](C)CO)C(=O)Cc2cc(NC(=O)Nc3ccccc3)ccc2O[C@H]1CN(C)CC1CCCCC1	0.2	-0.377	.	90.0*	-37.7
Cc1nc(C)c(C(=O)C2C(=O)C(=O)N(CCN3CCOCC3)C2c2cccs2)s1 (configuration not stated)	.	.	.	-4.6	-14.0
Cc1ccc(S(=O)(=O)N(C)C[C@@H]2Oc3c(NC(=O)Nc4ccc(F)cc4)cccc3C(=O)N([C@H](C)CO)C[C@@H]2C)cc1	.	-0.172	116.6*	82.2*	54.6
Cc1noc(C)c1NC(=O)N(C)C[C@H]1Oc2ccc(NC(=O)Cn3cnnn3)cc2C(=O)N([C@@H](C)CO)C[C@@H]1C	0.7	3.92*	3.7	-4.0	-1.8
C[C@@H]1CN([C@H](C)CO)C(=O)Cc2cc(NC(=O)Nc3ccc(C(F)(F)F)cc3)ccc2O[C@@H]1CN(C)Cc1ccc(Cl)c(Cl)c1	.	-0.108	21.5	79.3	3.3
Cc1cccc(-c2noc(CN(C(=O)c3ccc([N+](=O)[O-])c(C)c3)C(C)C)n2)c1	-9.6	.	.	131.7*	39.7
CC1=C(C(=O)OCCc2ccccc2)C(c2ccc(N(C)C)cc2)NC(=S)N1 (configuration not stated)	-4.7	-0.0792	.	11.2	-11.0
